We go through 20 compounds from PubChem BioAssay (NCI).

Experiment [1] can be described thus: NCI Yeast Anticancer Drug Screen. Data for the rad50 strain (AID 155).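 Further: 0% = growth of vehicle-only cultures of the same strain.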 As to conditions: S. cerevisiae rad50 strain growth inhibition; at 50.0 µM; active compounds read high. A digest of the protocol:
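Vehicle-treated cultures provide the reference for the growth inhibition reported for compound-exposed, repair-deficient yeast.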

Experiment [2] is described as follows: NCI Yeast Anticancer Drug Screen. Data for the mec2-1 strain (AID 157). As to conditions: S. cerevisiae mec2-1 strain, at 50.0 µM, active compounds read high. A digest of the protocol: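 Test agents were screened against the mec2-1 yeast strain, with defined DNA repair or cell cycle alteration. Growth was scored as inhibition against vehicle-only controls.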
Experiment [3] can be described thus: NCI Yeast Anticancer Drug Screen. Data for the sgs1 mgt1 strain (AID 161).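 Further: 0% = growth of cultures given vehicle only.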 As to conditions: S. cerevisiae sgs1 mgt1 strain, at 50.0 µM, active compounds read high. The method, boiled down: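 Inhibition of yeast growth, normalised to vehicle-treated controls, is reported for a strain bearing genetic alterations in DNA damage repair.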
Experiment [4] can be described thus: NCI Yeast Anticancer Drug Screen. Data for the cln2 rad14 strain (AID 165).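 Further: 0% = growth equal to vehicle treated cultures.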 The conditions noted are these: S. cerevisiae cln2 rad14 strain, at 50.0 µM, active compounds read high. The method, boiled down:
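Growth of compound-exposed yeast (cln2 rad14 genotype) measured and expressed as inhibition relative to vehicle.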

Experiment [5] can be described thus: NCI Yeast Anticancer Drug Screen. Data for the bub3 strain (AID 167). The conditions noted are these: S. cerevisiae bub3 mutant strain, at 50.0 µM, active compounds read high. A digest of the protocol: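 Mutant yeast screening strain plus compound; vehicle-treated cultures serve as the 0% inhibition reference.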
Experiment [6] in a line: NCI Yeast Anticancer Drug Screen. Data for the mlh1 rad18 strain (AID 175). As to conditions: S. cerevisiae mlh1 rad18 strain growth inhibition; at 50.0 µM; active compounds read high. A digest of the protocol: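 In this whole-cell yeast screen, a strain with altered DNA damage repair is challenged with compound, and its growth is measured against matched vehicle-treated controls.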

About 79,000 compounds went through this panel and 15% of them were active in at least one assay; those are over-represented in the sample as a whole. Unmarked numbers belong to inactive results. Active and inactive are the calls of the source. No stated cut-off is given here; in the data, active means growth inhibition above about 70%; inactive means the rest.

`CC1=NC2(CCCCC2)N(Cl)C(=O)C1SC#N` (stereo not given): the growth inhibition was -45.2% in experiment [1]; -72.3% in experiment [2]; -23.8% in experiment [3]; -27.6% in experiment [4]; -13.8% in experiment [5]; -27.4% in experiment [6].
Take `Nc1nc(N)c(N=Nc2ccccc2[N+](=O)[O-])c(=O)[nH]1`: the growth inhibition was 5.85% in experiment [1]; -15.8% in experiment [2]; 2.4% in experiment [3]; -4.95% in experiment [4]; 11.1% in experiment [5]; -1.05% in experiment [6].
Consider `Cc1cc(OCc2nnc3n2S(=O)(=O)c2ccccc2N3C)ccc1Cl`, for which the growth inhibition in experiment [1] is 49.4%; in experiment [2] it was 2%; in experiment [3] it was -21.8%; in experiment [4], -0.75%; in experiment [5], -30.4%; in experiment [6], -22.4%.
Take `Cc1cc(N(C)c2ccccc2)nc(N(C)c2ccccc2)n1`: the growth inhibition in experiment [1] was -24.4%; in experiment [2], -16.6%; in experiment [3], -6.05%; in experiment [4], -14.6%; in experiment [5], -23.3%; in experiment [6] it was -61.5%.
Turning to `COC(=O)CC1(C)[C@H](O)[C@H]2OC(C)(C)O[C@H]2[C@@H]1O` (stereo not given in full), the growth inhibition in experiment [1] was 7.7%; in experiment [2] it was -10.6%; in experiment [3], -18.2%; in experiment [4], -3.25%; in experiment [5] it was -7.5%; in experiment [6], 38.2%.
As to `N#Cc1sc2c(c1OC(=O)c1ccccc1)c(=O)n(-c1ccccc1)c(=S)n2-c1ccccc1`, the growth inhibition in experiment [1] was -2.65%; in experiment [2] it was 10.8%; in experiment [3], 3.45%; in experiment [4], -12.4%; in experiment [5], -5.95%; in experiment [6], 18%.
As for `CCNS(=O)(=O)c1ccc2c(c1)nc(C)n2CC`, the growth inhibition in experiment [1] is 16.4%; in experiment [2], -27.6%; in experiment [3], -3.5%; in experiment [4], 13.1%; in experiment [5], 23.6%; in experiment [6] it was 11.5%.
For the compound `O=C(c1ccccc1)c1ccccc1O`, the growth inhibition is -16.6% in experiment [1]; -10.7% in experiment [2]; 11.4% in experiment [3]; 6.95% in experiment [4]; 10.7% in experiment [5]; 2.9% in experiment [6].
With `N#Cc1cnn(-c2ccc([N+](=O)[O-])cc2)c1N`, the growth inhibition in experiment [1] was 14.8%; in experiment [2], -16.6%; in experiment [3], 3.85%; in experiment [4] it was -26.6%; in experiment [5], 1.7%; in experiment [6], 20.5%.
For `Nc1cccc(SC2CC(=O)N(c3ccc4c(c3)OCO4)C2=O)c1` (stereo not given), the growth inhibition in experiment [1] was 90.4% (active); in experiment [2], 92.8% (active); in experiment [3], 91.5% (active); in experiment [4] it was 79.2% (active); in experiment [5], 91.7% (active); in experiment [6], 85.3% (active).
Take `Cc1cc(O)c(C(C)C)cc1N=Cc1ccccc1O`: the growth inhibition in experiment [1] is -38.4%; in experiment [2], -23.6%; in experiment [3], -58.2%; in experiment [4], -29.7%; in experiment [5], -21.6%; in experiment [6] it was -5.8%.
Regarding `SCCCCN1CCCCC1`, the growth inhibition in experiment [1] was -17.2%; in experiment [2] it was -14.3%; in experiment [3], 5.4%; in experiment [4], -12.2%; in experiment [5], -4.45%; in experiment [6], -9.9%.
As to `CCC(C)C(NN)C(=O)O` (stereo not given), the growth inhibition was 0.7% in experiment [1]; -5.55% in experiment [2]; -22.4% in experiment [3]; -24.6% in experiment [4]; 0% in experiment [5]; -37.3% in experiment [6].
As for `C1=Cc2ccccc2/C1=C\C=C\c1ccccc1`, the growth inhibition in experiment [1] was 19.1%; in experiment [2], 8.75%; in experiment [3], -2.35%; in experiment [4] it was -11.4%; in experiment [5], 2.8%; in experiment [6], 18.1%.
As for `O=c1c2cc3c(=O)n(O)c(=O)c3cc2c(=O)n1O`, the growth inhibition in experiment [1] was 12.4%; in experiment [2], -18.2%; in experiment [3], -9.45%; in experiment [4], 6.75%; in experiment [5] it was 3.25%; in experiment [6] it was -90.4%.
In the case of `COC1OCC(OS(C)(=O)=O)C(NC(C)=O)C1OS(C)(=O)=O` (stereo not given), the growth inhibition in experiment [1] was -13.9%; in experiment [2], -2.85%; in experiment [3], -3.05%; in experiment [4] it was -19.2%; in experiment [5], 0.45%; in experiment [6] it was 2.25%.
With `CC/C(C)=N/C(=O)NN`, the growth inhibition was -20.1% in experiment [1]; 8.75% in experiment [2]; -16.2% in experiment [3]; 19.3% in experiment [4]; 35.5% in experiment [5]; 20.3% in experiment [6].
Turning to `Clc1cccc(-c2sc(-c3cccs3)cc2Cc2cccs2)c1`, the growth inhibition in experiment [1] was -42.8%; in experiment [2] it was -39.8%; in experiment [3] it was -29.4%; in experiment [4], 2.2%; in experiment [5], -9.2%; in experiment [6] it was -14.5%.
`O=[N+]([O-])c1ccc(-c2csc3nc(-c4ccccc4)nn23)cc1`: the growth inhibition in experiment [1] is -0.5%; in experiment [2], -31.2%; in experiment [3], -29.9%; in experiment [4], 10.4%; in experiment [5] it was -28.2%; in experiment [6], -23.2%.
`c1ccc(C2c3ccccc3-c3ncnc(N4CCCCC4)c32)cc1` (stereo not given): the growth inhibition in experiment [1] is 9.4%; in experiment [2], -3.15%; in experiment [3], 24.8%; in experiment [4], 15.1%; in experiment [5], -0.45%; in experiment [6], 14.7%.
